Unmarked numbers belong to inactive results. How the calls were made is not given here.

For the assay, the target named is fMet-Leu-Phe receptor (Homo sapiens) (UniProt P21462). Briefly: human FPR1 ligand displacement single-point test – cell-based, single concentration, selectivity assay for FPRL1 ligand SAR project, SAR follow-up (AID 763). To be noted: FPR1-expressing cells, fluorescent ligand binding inhibition, stronger effect = higher value; at 5.4 µM unless noted.
Sequence of fMet-Leu-Phe receptor (Homo sapiens) (P21462 whole entry, looked up): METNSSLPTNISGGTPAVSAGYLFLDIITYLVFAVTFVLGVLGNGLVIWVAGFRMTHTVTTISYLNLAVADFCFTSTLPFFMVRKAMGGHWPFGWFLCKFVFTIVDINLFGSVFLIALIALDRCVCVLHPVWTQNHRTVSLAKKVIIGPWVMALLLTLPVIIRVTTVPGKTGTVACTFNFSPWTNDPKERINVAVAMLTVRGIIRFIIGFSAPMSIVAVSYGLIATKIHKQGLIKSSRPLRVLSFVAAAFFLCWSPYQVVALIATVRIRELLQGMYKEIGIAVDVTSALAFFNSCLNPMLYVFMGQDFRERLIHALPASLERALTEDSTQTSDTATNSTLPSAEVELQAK
The term inhibition denotes the drop in the measured response relative to a control, in per cent. As for `CCOC(=O)N1CCN(c2nc(-c3ccccc3)c3ccccc3n2)CC1`, the inhibition is 3.6% [at 6.1 µM].
In the case of `CCOC(=O)N1CCN(c2nc(-c3ccccc3Cl)c3cc(Br)ccc3n2)CC1` it was 1.8% [at 4.7 µM].
As for `COc1ccc(-c2cc(-c3ccc(F)cc3)nc(N3CCN(C)CC3)n2)cc1`, the inhibition was -4.8% [at 5.9 µM].
For `CC1CCc2nc(N3CCN(Cc4ccccc4)CC3)nc(C(F)(F)F)c2C1` (centres undefined), the inhibition was 4.7% [at 5.7 µM].
In the case of `CCN1CCN(c2nc(-c3cccc(Cl)c3)c3c(n2)-c2ccccc2OC3)CC1` it was -9.4% [at 5.5 µM]; in that of `CCC(=O)Nc1cccc(-c2nc3ncccn3c2C)c1`, 5.6% [at 7.9 µM]; in that of `COc1ccc(-c2cn3cccnc3n2)cc1NC(=O)c1cccc(C(F)(F)F)c1`, -2%.
Consider `O=C(O)CCCC(=O)N1CCN(c2nc(-c3ccccc3Cl)c3cc(Br)ccc3n2)CC1`, for which the inhibition was 1.9% [at 4.3 µM].
As for `CCOC(=O)N1CCN(c2nc(-c3ccc(Cl)cc3)cc(C(F)(F)F)n2)CC1`, the figure is -2.8%; as for `CC(=O)N1CCN(c2nc(-c3ccccc3)c3ccccc3n2)CC1`, 2.3% [at 6.7 µM].
In the case of `COc1cccc(-c2cc(C(F)(F)F)nc(N3CCN(c4ccccc4OC)CC3)n2)c1` it was -2.3% [at 5 µM].
As for `CCOC(=O)N1CCN(c2nc(-c3ccccc3)c3cc(C)ccc3n2)CC1`, the figure is -2.1% [at 5.9 µM].
Turning to `COc1ccc(-c2cn3cccnc3n2)cc1NC(=O)c1ccc(F)c(F)c1`, the inhibition is -1.7% [at 5.8 µM].
Regarding `COc1ccc(-c2cn3cccnc3n2)cc1NC(=O)c1cccc(Cl)c1`, the inhibition is 3.4% [at 5.9 µM].
In the case of `Cc1ccccc1N1CCN(c2nc(-c3ccccc3)c3cc(Br)ccc3n2)CC1` it was 3.5% [at 4.8 µM].
As for `CCOC(=O)N1CCN(c2nc(-c3ccc(OC)cc3)cc(C(F)(F)F)n2)CC1`, the figure is -5.3%; as for `N#Cc1cc(-c2ccccc2)nc(N2CCN(c3ccccc3)CC2)n1`, -6% [at 6.5 µM].
Consider `Cc1ccc(-c2cc(C(F)F)nc(N3CCN(Cc4ccccc4)CC3)n2)cc1`, for which the inhibition is -7.2% [at 5.6 µM].
In the case of `O=C(c1ccccc1)N1CCN(c2nc(-c3ccccc3)c3cc([N+](=O)[O-])ccc3n2)CC1` it was -6% [at 5.1 µM].
In the case of `CCC(CC)C(=O)Nc1cc(-c2cn3cccnc3n2)ccc1OC`, the inhibition was -5.9% [at 6.6 µM].
As for `Fc1ccc(-c2cc(C(F)(F)F)nc(N3CCN(c4cccc(Cl)c4)CC3)n2)cc1`, the figure is 5.6% [at 5.1 µM]; as for `Cc1ccc(-c2cc(C(F)F)nc(N3CCN(c4cccc(Cl)c4)CC3)n2)cc1`, 2.7%; as for `O=C(c1ccccc1Cl)N1CCN(c2nc(-c3ccccc3)c3cc(Cl)ccc3n2)CC1`, -3.1% [at 4.8 µM].
Turning to `Cc1ccc(-c2cc(C(F)F)nc(N3CCN(c4ccccc4)CC3)n2)cc1`, the inhibition is -2.2% [at 5.8 µM].
Turning to `Fc1ccc(-c2cc(C(F)(F)F)nc(N3CCN(c4ccc(F)cc4)CC3)n2)cc1`, the inhibition was -2% [at 5.3 µM].
As for `Clc1cccc(-c2nc(N3CCN(c4ccccc4)CC3)nc3c2COc2ccccc2-3)c1`, the figure is -0.5% [at 4.9 µM]; as for `Cc1ccc2nc(N3CCN(C(=O)CCCC(=O)O)CC3)nc(-c3ccccc3)c2c1`, -4.8% [at 5.3 µM].
Turning to `COc1ccc(-c2cc(C(F)(F)F)nc(N3CCN(C)CC3)n2)cc1`, the inhibition is 2.1% [at 6.3 µM].
Consider `Clc1cccc(-c2nc(N3CCN(Cc4ccccc4)CC3)nc3c2COc2ccccc2-3)c1`, for which the inhibition was 5.3% [at 4.7 µM].
In the case of `COc1ccc(-c2cn3cccnc3n2)cc1NC(=O)c1ccc(Cl)cc1` it was -0.5% [at 5.9 µM]; in that of `O=C(O)CCC(=O)N1CCN(c2nc(-c3ccccc3)c3cc([N+](=O)[O-])ccc3n2)CC1`, -0.6% [at 5.1 µM].
In the case of `CCOc1ccc(C(=O)Nc2cc(-c3cn4cccnc4n3)ccc2OC)cc1` it was -6.6% [at 5.7 µM]; in that of `COc1ccc(-c2cn3cccnc3n2)cc1NC(=O)C(C)C`, -8.8% [at 7.2 µM].
As for `O=C(O)CCC(=O)N1CCN(c2nc(-c3ccccc3)c3cc(Br)ccc3n2)CC1`, the figure is -0.5% [at 4.7 µM].
